About 3,900 (1.3%) of roughly 310,000 compounds were called active.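 Rule for the calls: active = compounds whose thallium flux B-score, printed positive for inhibition, exceeds three library SD while starting fluorescence stays within three; inactive = the rest.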 What follows is part of a selection rich in actives, with near analogues and random picks from the rest.
The compounds below were run against Potassium voltage-gated channel subfamily KQT member 1 (Homo sapiens) (UniProt P51787) (assay: KCNQ1 potassium current blockers – cell-based, thallium flux, high-throughput, primary screen (AID 2642;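 note: channel opened by potassium depolarization with thallium stimulus after 20 min compound exposure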)). Details: CHO-K1 KCNQ1, FluxOR thallium flux fluorescence, at 10 µM; stronger effect = higher value.
Sequence of Potassium voltage-gated channel subfamily KQT member 1 (Homo sapiens) (P51787 whole entry, looked up): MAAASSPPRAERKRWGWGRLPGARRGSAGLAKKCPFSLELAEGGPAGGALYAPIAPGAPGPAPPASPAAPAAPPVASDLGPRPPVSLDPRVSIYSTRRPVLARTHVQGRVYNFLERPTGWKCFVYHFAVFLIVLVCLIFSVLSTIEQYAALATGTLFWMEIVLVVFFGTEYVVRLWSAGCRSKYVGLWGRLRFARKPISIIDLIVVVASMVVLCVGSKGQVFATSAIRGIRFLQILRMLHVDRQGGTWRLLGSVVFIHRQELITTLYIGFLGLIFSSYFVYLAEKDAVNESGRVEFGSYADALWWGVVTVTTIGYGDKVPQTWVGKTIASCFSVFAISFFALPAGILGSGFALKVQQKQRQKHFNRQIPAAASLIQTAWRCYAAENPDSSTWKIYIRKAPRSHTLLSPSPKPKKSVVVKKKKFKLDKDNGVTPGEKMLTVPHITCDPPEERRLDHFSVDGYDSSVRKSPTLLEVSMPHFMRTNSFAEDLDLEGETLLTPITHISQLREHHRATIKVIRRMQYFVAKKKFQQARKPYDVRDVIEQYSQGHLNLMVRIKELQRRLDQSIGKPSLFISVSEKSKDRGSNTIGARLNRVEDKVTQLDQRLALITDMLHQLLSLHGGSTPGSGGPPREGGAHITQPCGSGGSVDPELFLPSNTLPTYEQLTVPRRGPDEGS

B-score, active:
Clc1cccc(-c2nc(NCC3CCCO3)c3ccccc3n2)c1 (centres undefined) 6
COc1cccc(/C=N/Nc2cc(C)nc(-c3ccccc3O)n2)c1O 7
N#C/C(=C/c1ccc(N2CCCCC2)o1)C(=O)NCCc1c[nH]c2ccccc12 7
O=C1c2cccc3c([N+](=O)[O-])ccc(c23)C(=O)N1CC1CCCO1 (centres undefined) 6
CSc1nccc(NC(=O)c2ccc(C(C)(C)C)cc2)n1 7
COCc1cc(C)n(CC(=O)NCC2CCCO2)c(=O)c1C#N (centres undefined) 6
COc1ccc(S(=O)(=O)NCCCCOc2ccc(Cl)cc2)cc1 9
Cc1ccc(-c2nc(-c3cccnc3)sc2CC(=O)Nc2ccc(C)c(Cl)c2)cc1 11
Cc1cc(C=O)c(C)n1-c1ccc(NC2CCCCC2)c([N+](=O)[O-])c1 14
CCCN(CCC)c1nc2c(C)cccn2c(=O)c1/C=C1/SC(=S)N(Cc2ccco2)C1=O 14
Cc1noc(C)c1CSCC(=O)Nc1nc2ccc(Oc3ccccc3)cc2s1 8
CC(/C=C/c1ccccc1)=N\NC(=O)C1CC1(C)c1ccccc1 (centres undefined) 9
CC(C)(C)Cc1nnc(NC(=O)c2cc(-c3ccccc3)nc3ccccc23)s1 11
COC(=O)C[n+]1cccc2ccccc21 8
O=C(Cc1cccc2ccccc12)NNC(=O)Nc1ccc(Cl)cc1 6

B-score, inactive:
N/C(=N\c1nc2ccccc2o1)NC(=O)C(Cc1ccccc1)N1C(=O)c2ccccc2C1=O (centres undefined)
COc1ccccc1NC(=O)/C=C/C(N)=O
Cc1nc([N+](=O)[O-])nn1C12CC3CC(CC(Br)(C3)C1)C2
COc1ccc(S(=O)(=O)N2CCN(C(=S)NCC3CCCO3)CC2)cc1OC (centres undefined)
Cc1ccc(-c2noc(CSc3nnc(-c4ccccc4)n3C)n2)cc1
COCCN1C2=C(COC(C)(C)C2)C(=S)NC1c1ccccc1 (centres undefined)
CCOc1ccc(-c2cc(C(=O)N/N=C/c3ccc(O)cc3)c3ccccc3n2)cc1
Cc1nc2ccc(C(=O)N3CCN(c4ccccc4)CC3)cc2s1
Cc1csc(NC(=S)Nc2cccc(Cl)c2)n1
COc1ccc(-c2nn(-c3ccccc3)cc2C(=O)Nc2nc(CC(C)=O)ns2)cc1
CC1CCC2(CC1)NC(=O)N(CC(=O)c1ccc3c(c1)OCO3)C2=O (centres undefined)
Cc1nc(NC(=O)C2CCCCC2)sc1C
CCCNC(=O)c1ccc(N2CCC3(CC2)CC(c2ccc(Cl)cc2)=NO3)c([N+](=O)[O-])c1
O=C(CN1C(=O)c2ccccc2C1=O)NCc1ccc(C(=O)O)cc1
CC1CCc2c(c3ccccc3[nH]c2=O)O1 (centres undefined)
CC(=O)N1CCCc2cc(S(=O)(=O)N3CCCC(C(=O)NCc4ccc(Cl)cc4)C3)ccc21 (centres undefined)
Cc1ccc(CS(=O)Cc2ccc(C(=O)N3CCOCC3)o2)cc1 (centres undefined)
CCCCSc1[nH]c(=O)c(C(=O)OCC)cc1C#N
CCOC(=O)c1nnn(-c2nonc2-n2cccc2)c1CN1CCC(C(=O)OCC)CC1
COc1ccc(C(=O)OCC(=O)Nc2cccc(C(C)=O)c2)cc1OC
Cc1c(OC(C)C(=O)N[C@@H](Cc2ccccc2)C(=O)O)ccc2c3c(c(=O)oc12)CCCC3 (some centres undefined)
CCCCOc1ccc(C(=O)NN2CCN(C)CC2)cc1
COc1ccc(CCNC(=O)CCNS(=O)(=O)c2cc(Br)cnc2N)cc1OC
CN(C)CCCN(C(=O)c1ccc(S(=O)(=O)N2CCCc3ccccc32)cc1)c1nc2ccc(F)cc2s1
CC1(c2nnc(Cc3ccccc3)o2)CC(c2ccccc2F)=NO1 (centres undefined)
COc1ccc(CNc2ccc3c(c2)CCC3)cc1OC
CCOC(=O)N1CCN(C(=O)c2ccc3c(c2)N(Cc2ccc(C)cc2)CCS3)CC1
COc1ccc(S(=O)(=O)N2CCCC2CNC(=O)C(=O)NC2CC2)cc1 (centres undefined)
Cc1cc(CNC(=O)c2cccc([N+](=O)[O-])c2)c2ccccc2n1
CCc1cc(C(N)=O)c(NC(=O)c2ccc(OC)cc2)s1
COC(=O)c1sc(N2CCN(Cc3ccccc3)CC2)nc1N
CC1(C)Cc2c(cnn2-c2cccc(F)c2)C(NC(=O)c2cc[n+]([O-])cc2)C1 (centres undefined)
Cc1cccc(N2CCN(C(c3ccc(N(C)C)cc3)c3nnnn3C(C)(C)C)CC2)c1C (centres undefined)
Cc1ccc(OCCCCN2CCCCC2)c(Br)c1
COc1ccc(CC(NC(C)=O)C(=O)NC2CCN(C(=O)c3ccc(Cl)cc3)CC2)cc1 (centres undefined)
COCCN1C(=O)C(=O)/C(=C(/O)c2ccc(S(=O)(=O)N3CCOCC3)cc2)C1c1ccc(O)c(OC)c1 (centres undefined)
COc1ccc(C2CC(c3cccs3)=NN2c2ccc(F)cc2)cc1OC (centres undefined)
Cc1nc(N2CCC(C)CC2)c2c(C)c(C(=O)Nc3cc(F)ccc3C)sc2n1
O=C(COc1ccc(S(=O)(=O)N2CCOCC2)cc1Cl)N1CCOCC1
CC(C)CNc1ncnc2c1cnn2Cc1ccc(Cl)cc1
Cc1noc(C)c1CSCC(=O)Nc1ccc(Br)cc1Cl
CSCCC(NC(=O)COc1ccccc1)C(=O)OCCOc1ccc(Br)cc1 (centres undefined)
Oc1ccccc1N1CCN(c2ncnc3sc(-c4ccccc4)cc23)CC1
COc1ccc(NC(=O)NNC(=O)COc2cc(C)c(Cl)c(C)c2)c(OC)c1
O=C1OC(OC(=O)c2ccccc2Br)C(N2CCOCC2)=C1Cl (centres undefined)
CCn1c(SCC(=O)Nc2ccc(OC)c(OC)c2)nnc1-c1c[nH]c2ccccc12
Cc1ccccc1CCNC(=O)C1CCC(=O)N(Cc2ccc(Cl)cc2)C1 (centres undefined)
c1ccc2c(C[n+]3csc4ccccc43)cccc2c1
CCOc1cc(C2C(C(=O)OC(C)C)=C(C)NC3=C2C(=O)CCC3)cc([N+](=O)[O-])c1O (centres undefined)
CSc1nc2ccc(S(=O)(=O)N3CCc4ccccc43)cc2s1
COC(=O)c1cccc(N(C(=O)CNC(=O)c2cccs2)C(C(=O)NCC2CCCO2)c2ccc(OC)c(OC)c2)c1 (centres undefined)
CCOC(=O)c1nc(C)n(-c2ccc(Cl)cc2Cl)n1
COc1cc(C(=O)NCC(=O)N2CC=C(c3ccccc3)CC2)cc(OC)c1OC
CCC/C=C(\CCC)C(NC(=O)Cc1ccccc1)c1ccc(C(=O)OC)cc1 (centres undefined)

From PubChem BioAssay AID2642 (Johns Hopkins Ion Channel Center, 2010)
